IDE inh = inhibits human insulin-degrading enzyme in HEK cells; P14735; FAbetaB cleavage, fluorescence polarization; inhibition, % at 5.59 µM; 320,000 tested, 0.41% active; AID 434962;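 active = percent inhibition above the average of all tested compounds plus 3 SD, set per screening campaign, cut at about 16% in these data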;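 also: IDE supplied by intact live HEK cells; FP after avidin binding of uncleaved biotin substrate so inhibition keeps polarization high; 0% = DMSO wells and 100% = 60 µM reference IDE inhibitor Ii1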
Target sequence (P14735 whole entry, looked up): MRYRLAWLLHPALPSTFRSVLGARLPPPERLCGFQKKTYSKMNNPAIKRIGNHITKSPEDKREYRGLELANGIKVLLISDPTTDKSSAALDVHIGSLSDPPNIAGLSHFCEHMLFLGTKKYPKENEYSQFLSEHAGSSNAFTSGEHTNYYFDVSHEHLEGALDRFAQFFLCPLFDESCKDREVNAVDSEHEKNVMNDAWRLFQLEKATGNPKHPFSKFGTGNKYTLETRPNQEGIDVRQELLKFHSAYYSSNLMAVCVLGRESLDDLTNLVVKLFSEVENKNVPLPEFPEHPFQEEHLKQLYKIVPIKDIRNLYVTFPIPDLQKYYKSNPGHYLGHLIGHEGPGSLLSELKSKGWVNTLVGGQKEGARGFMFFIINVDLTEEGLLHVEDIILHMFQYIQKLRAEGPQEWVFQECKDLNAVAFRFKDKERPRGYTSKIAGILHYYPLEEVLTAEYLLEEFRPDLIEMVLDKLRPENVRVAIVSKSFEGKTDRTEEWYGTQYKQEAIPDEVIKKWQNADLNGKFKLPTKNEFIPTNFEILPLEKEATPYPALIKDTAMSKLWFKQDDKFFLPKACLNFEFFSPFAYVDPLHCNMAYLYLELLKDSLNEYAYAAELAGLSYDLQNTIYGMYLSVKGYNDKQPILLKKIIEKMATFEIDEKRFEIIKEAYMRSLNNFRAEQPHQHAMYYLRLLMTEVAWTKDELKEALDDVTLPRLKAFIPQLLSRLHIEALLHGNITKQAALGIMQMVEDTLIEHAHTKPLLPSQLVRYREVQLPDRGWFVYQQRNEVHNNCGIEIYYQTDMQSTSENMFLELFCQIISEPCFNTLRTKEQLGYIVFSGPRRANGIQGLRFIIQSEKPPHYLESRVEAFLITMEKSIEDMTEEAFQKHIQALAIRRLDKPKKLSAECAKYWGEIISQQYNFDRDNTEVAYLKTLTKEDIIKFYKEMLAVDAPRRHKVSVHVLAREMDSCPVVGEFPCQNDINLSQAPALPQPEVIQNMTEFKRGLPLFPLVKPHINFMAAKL
Keap1 Nrf2 FP = inhibitors of human Keap1-Nrf2 protein-protein interaction; Keap1 Kelch-Nrf2 peptide fluorescence polarization, 1536-well; inhibition, % at 9.4 µM; 340,000 tested, 0.15% active; in the data active = inhibition above about 12%;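 also: human Keap1 Kelch domain with fluorescein labeled Nrf2 9mer peptide probe; 0% = neutral control wells and 100% = peptide positive control; higher means more block of Keap1 binding to Nrf2 peptide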
IDE act = boosts human insulin-degrading enzyme activity in HEK cells; activation, % at 5.96 µM; AID 493087; 340,000 tested, 0.073% active; FAbeta-B cleavage, fluorescence polarization; 0% vehicle, 100% cell-free pure enzyme wells; P14735;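 active = activation above the mean of all tested compounds plus 3 SD, set per screening campaign, cut at about 17% in these data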
cardiac RTF act = increases calcium sensitivity of human cardiac regulated thin filaments | P19429+P45379 | IANBD-labeled TnC RTF fluorescence at EC20 calcium; 0% EC20 calcium, 100% full calcium | activation, % at 7.2 µM | 340,000 tested, 0.24% active | AID 493008;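 active = activation above the mean over all tested compounds plus 3 SD, cut at about 30% in these data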;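 also: rise in fluorescence read as greater calcium sensitivity of cardiac thin filaments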
RTF Ca sens inh = cardiac RTF calcium desensitization; P19429+P45379; IANBD-labeled cardiac RTF, Ca2+ fluorescence; inhibition, % at 7.15 µM; 340,000 tested, 0.12% active;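 active = inhibition above the mean inhibition of all tested compounds plus 3 SD, cut at about 17% in these data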;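 also: assay run at fixed EC70 calcium of 1.6 mM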
C-LANA FP = KSHV C-LANA DNA binding inhibition. MBP-C-LANA/FAM-LBS DNA binding, fluorescence polarization. inhibition, % at 9 µM. 340,000 tested, 0.078% active. AID 504423;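 active = highest replicate inhibition at or above 60% at 9 µM, even if other replicates fall short; inactive = all replicates below 60% inhibition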;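 also: 0% = neutral control wells and 100% = 4 µM acridine orange control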
Numbers without * were called inactive; / = not tested or not shown. Sampled rows, rich in hits. Any-hit rate of the full collection: about 0.81%.

SMILES	IDE inh	Keap1 Nrf2 FP	IDE act	cardiac RTF act	RTF Ca sens inh	C-LANA FP
O=C(O)COCC(=O)N1CCCN(c2ccc(C(F)(F)F)cn2)CC1	/	-3	5	5	-4	-1
CCCN1CCN(C(=O)c2ccc(Sc3ccc(C)cc3)c(NC(C)=O)c2)CC1	1	-1	3	-3	-10	-1
CCCCCC(=O)C(=O)c1ccc(O)cc1O	0	-5	-2	-2	-3	1
CCN(CC)c1ccc(/C=c2\sc3nnc(-c4ccccc4Cl)n3c2=O)cc1	3	-4	-5	47*	-62	7
Cc1ccc(-n2c(SCC(=O)N3CCOCC3)nnc2-c2cccnc2)cc1	8	-1	-2	-7	-10	-1
CSc1ccc(CN(C)CC(=O)NC(=O)NCCC2=CCCCC2)cc1	5	-1	4	0	-14	-1
O=C1S/C(=C\c2ccc(N3CCOCC3)o2)C(=O)N1Cc1c(F)cccc1Cl	14	-8	-29	100*	-43	-3
O=C(O)c1ccccc1NS(=O)(=O)c1ccc(N/N=C/c2ccc(O)c(O)c2)c([N+](=O)[O-])c1	/	8	6	-10	3	80*
Cn1c(CCN2CCN(c3ccccc3)CC2)nc2cc(NC(=O)c3ccco3)ccc21	8	5	3	3	8	2
CN1C(=CC=C2C=C(I)C(=O)C(I)=C2)C(C)(C)c2ccccc21	/	-2	-27	92*	-33	2
C#CCN1c2ccccc2Sc2cccnc21	-9	-2	3	30*	-40	0
O=C(c1cnn(C(=O)c2ccco2)c1)c1cc(F)ccc1O	2	-3	27*	1	-1	-2
CCN(CC)c1ccc(/C=C(\C#N)C(=O)NCc2ccccc2)cc1	23*	-1	-17	36*	-14	-1
COc1ccc(NS(=O)(=O)c2ccc3c(c2)[C@H]2C=CC[C@H]2[C@@H](c2ccc(C(=O)O)cc2)N3)cc1	2	3	6	-25	16	113*
CC(C)CC(N)c1cn([C@@H](CCC(=O)O)C(=O)N2CCNCC2)nn1 (stereo partly drawn)	6	0	7	-2	-6	2
Cc1ccc(C(=O)NN2C(=O)/C(=C/c3cn(C)c4ccccc34)SC2=S)cc1	3	-2	-18	77*	-55	3
CCCCc1c(O)cc(C)[nH]c1=O	2	0	-2	-1	-5	-2
CCOC(=O)N1CCN(C(=O)CS(=O)(=O)c2cn(Cc3cccc(F)c3)c3ccccc23)CC1	3	1	6	-2	-6	-2
COC(=O)c1ccccc1NC1=C/C(=N\S(=O)(=O)c2cccs2)c2ccccc2C1=O	1	-1	0	1	-1	0
Cc1ccc2c(c1)-c1[nH]c(=S)ncc1CS2	19*	-3	-12	-1	-6	1
Cn1c(/C(C#N)=C/c2cccc(O)c2)nc2ccccc21	2	-8	9	0	-14	1
CN1C(=O)C(N=Nc2ccccc2C(=O)O)N(C)C1=S (stereo not drawn)	21*	-6	-42	2	0	-4
COc1ccc(COc2cc(-c3cccc(OC)c3)nc3ccc(NC(=O)c4ccc(C)cc4)cc23)cc1	-3	-4	5	33*	2	2
COc1ccc(C2=NN(c3ccc(C=O)cc3)C(c3ccccc3)C2)cc1 (stereo not drawn)	2	/	/	/	/	/
O=C(c1cc([N+](=O)[O-])ccc1N1CCOCC1)N1CCN(c2ccc([N+](=O)[O-])cc2)CC1	-15	-4	30*	-11	1	1
SMILES	IDE inh	Keap1 Nrf2 FP	IDE act	cardiac RTF act	RTF Ca sens inh	C-LANA FP
COc1cccc(OCc2nn3c(=O)c(-c4ccccc4)nnc3s2)c1	/	0	1	1	-5	2
Cc1cc(C=O)c2c(c1)C=CC1(Oc3ccccc3C(=O)N1C)O2 (stereo not drawn)	25*	/	/	/	/	/
CC(C)(CO)NCC#Cc1ccccc1	-3	1	3	34*	-4	0
O=[N+]([O-])c1c(Nc2ccccn2)cc(Cl)c2nonc12	1	-11	-10	33*	3	1
CCN=C1S/C(=C\c2cn(C(C)=O)nc2-c2ccccc2)C(=O)N1CC	1	-3	0	3	-3	2
CC(C)(C)C(=O)NC(=S)Nc1ccccc1C(N)=O	2	-1	-1	3	-8	2
COc1ccccc1/C=C1\SC(=S)N(CCC(=O)Nc2ccc(C(=O)O)c(O)c2)C1=O	-5	-2	3	1	2	10
CC(=O)Nc1ccc(C(=O)COC(=O)CCc2ccccc2)c(F)c1	-3	4	2	-3	-7	-3
C=C1c2cccc(O)c2C(O)=C2C(=O)[C@]3(O)C(O)=C(C(N)=O)C(=O)[C@@H](N(C)C)[C@@H]3[C@@H](O)[C@H]12	2	4	6	1	14	75*
CCCC(=O)n1nc(-c2ccc(Cl)cc2)nc1SC	7	0	4	-2	-7	78*
NC(=O)c1ccc(NC(=O)C2COc3ccccc3O2)cc1 (stereo not drawn)	5	69*	5	-1	-3	/
COc1cc(C2C(C#N)=C(N)OC3=C2C(=O)CC(C)(C)C3)c([N+](=O)[O-])cc1OC (stereo not drawn)	4	3	4	13	-14	8
CC1=C(C(=O)OCc2ccccc2)C(c2ccc(Br)cc2)NC(=O)N1CCCCCC(=O)O (stereo not drawn)	-2	-3	38*	-9	-3	2
COc1ccc(/C=C2\SC(=O)N(CCC(=O)N3CCN(C)CC3)C2=O)cc1	0	-5	3	54*	-3	0
CCOc1ccccc1N(CC(=O)Nc1ccc(OC)c(OC)c1)S(=O)(=O)c1ccccc1	0	-4	8	52*	5	0
COc1ccc(S(=O)(=O)Nc2ccccc2C(N)=O)cc1OC	-2	-2	/	/	/	-2
COCCN(CCOC)Cc1c(O)ccc2c1O/C(=C\c1ccc(C)o1)C2=O	4	-17	-8	147*	-86	14
C#CCOCCOCCOCCNc1nc(N2CCN(C(=O)CCCCCCCCCCNC(=O)Cn3cc(C[C@@H](C)O)nn3)CC2)nc(N2CCN(C(=O)CCCCCCCCCCNC(=O)[C@H](CCCN=C(N)N)n3cc(C[C@@H](C)CC)nn3)CC2)n1	8	-7	35*	2	-6	-2
CCN(C(=O)C(C)N1C(=O)/C(=C/c2ccco2)SC1=S)C1CCS(=O)(=O)C1 (stereo not drawn)	2	-3	6	-6	-5	6
C#CCOCCOCCOCCNc1nc(N2CCN(C(=O)CCCCCCCCCCNC(=O)Cn3cc(C[C@@H](C)O)nn3)CC2)nc(N2CCN(C(=O)CCCCCCCCCCNC(=O)[C@H](CO)n3cc(CCCSC)nn3)CC2)n1	3	-3	4	5	-8	1
Cc1sccc1C1C(C#N)=C(N)SC(N)=C1C#N	18*	/	/	/	/	/
CCc1cc(Cn2nc(C(=O)O)cc2-c2ccccc2)on1	1	1	19*	-6	-4	-1
